The target in one experiment is DNAJC8. The experiment is described as follows: pooled miR-30 sensor sort-seq; sequence = guide strand. The settings on record: shRNA.
As to TTGGCTTGGAAGTTTCGCCAGC, the sensor-assay potency score (higher = more potent) was -0.414.
Same read-out and setting: then TTTATATACAGCTTGTTTGAAC, with -0.768; and TTTTTCGAAGTTAGAACCGAGT, with -0.8; and TTTCTTCATCTGTAACTTCAGG, with -0.78.
On the same count and under the same terms, then TTTCTTGAGCTTCAATCTCTTC, with -0.98; and TTGTCGTTTCCTTTCATGCATC, with -1.33; and TTTTTCTTGAGCTTCAATCTCT, with 0.129.

For a further experiment, the target named is DNAL4. The experiment is described as above. The settings on record: shRNA.
As to TTGTTGTTGGAGAATTTCTCAC, the sensor-assay potency score (higher = more potent) was -0.596.
On to TATATAAATAAGACCGCTGTGT, for which the sensor-assay potency score (higher = more potent) is -0.264.
In turn, ATAATCAGCCTCATCTTTCTTC registered a sensor-assay potency score (higher = more potent) of 0.738.
On the same count and under the same terms, the figure for TTGTCTCTTTGATCATCTTGGC is -0.232.
On the same count and under the same terms, then TCTTTGATCATCTTGGCGGCGC, with -0.0929.
The same measure, in the same setting: then TAGAGGAGGTTCTTCACCTCGT, with 0.0799; and ACTTCTTGTCCATTGTCTCTTT, with -0.545; and TCTGCAGTCGCTTATAATCAGC, with -1.4.
On to TCTCTTTGATCATCTTGGCGGC, for which the sensor-assay potency score (higher = more potent) is -0.315.
Take TCGTGGGTGATCTCAAACCCAA: the sensor-assay potency score (higher = more potent) is -1.47.
On the same count and under the same terms, the figure for ATTGTCTCTTTGATCATCTTGG is 0.417.

A further experiment addresses DNASE2B. Described as above. The settings on record: shRNA.
Turning to TACTCTTAGAGGCATATGCTTC, the sensor-assay potency score (higher = more potent) is -0.938.
On the same count and under the same terms, the figure for TATAGCTGTTGTAATGTCCTTC is 0.757; for TTGGTGTGTCCATACTTTCTGC it is -0.698; for TTGAACTCTGTTCCACAGCAGT it is -0.963.
Still for that read-out and setting: then TTCTGTTAACAAGTGTGTCTTC, with -0.13; and TAGGTCTCCAATACATGTCCAG, with -0.704; and TAACAAGTGTGTCTTCAGCCGT, with -0.785.
In the case of TTTAATTGCTTTTATATTGTAG, the sensor-assay potency score (higher = more potent) is -0.233.
Same read-out and setting: the figure for ATAATCATAGCCTTCTTCCGGA is 0.631; for TCTAGTTGTAGAGTCTAGGTAC it is 0.705; for TTGTATATTAGATAGGCTGTGT it is 0.0611.
On the same count and under the same terms, the figure for TTTTATATTGTAGACATGGTAA is -1.07.

For another experiment, the target named is DNMT3L. The description is as above. The note with it: shRNA.
Consider TGTGACATCAACCACATGCTTC, for which the sensor-assay potency score (higher = more potent) was -0.297.
Same read-out and setting: then TATATTTCGCTGGTTAGCCTTG, with -0.491; and AATACTTGAAATATTCTCTTAG, with 0.0137; and TATGCAATAAGATCTCTGCCTG, with -0.0706.
On the same count and under the same terms, then ATGTCTTCTATATTTCGCTGGT, with -0.668; and TTGGTACCCGTCATCGTCGTAC, with -0.554; and TGAACCTGGAGACTTCCGCAGC, with -0.928.
The same measure, in the same setting: the figure for AACTGGAACAGGTACCAGCTGG is -0.764.
For the sequence TGGAACTGGAACAGGTACCAGC, the sensor-assay potency score (higher = more potent) is -1.35.
Same read-out and setting: then TTCTGTTGAAAAATACTTGAAA, with -0.77.

Values taken from the OligoGym collection.
Further: reference of the scale not given here.
